Results filed as inconclusive are left out. Active and inactive are the calls of the source. Calls come from the whole dose curve; as a rule, active = well fitted inhibition curve with a large enough effect; inconclusive = small, poorly fitted or top-dose-only effect; inactive = flat fitted curve, though single readings scatter.
Tests used:
HEK293 = assay: Cytotoxic Profiling of Annotated Libraries Using Quantitative High-Throughput Screening (AID 1296008); conditions: Five cell lines viability, CellTiter-Glo ATP luminescence, 48-72 h; max response: stronger effect = lower value
Procedure, shortened: (§1)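 Cytotoxicity was measured as CellTiter-Glo ATP luminescence, read after 10 min at room temperature. Compound treatment of the cells lasted 48 or 72 hr at 37 degrees Celsius in a qHTS format.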

HaCat [1] = assay: as above; conditions: Five cell lines viability, CellTiter-Glo ATP luminescence, 48-72 h; max response: stronger effect = lower value
Procedure, shortened: as §1

KB-3-1 = assay: as above; conditions: Five cell lines viability, CellTiter-Glo ATP luminescence, 48-72 h; max response: stronger effect = lower value
Procedure, shortened: as §1

NIH3T3 = assay: as above; conditions: Five cell lines viability, CellTiter-Glo ATP luminescence, 48-72 h; max response: stronger effect = lower value
Procedure, shortened: as §1

HEK293T = assay: qHTS assay to identify novel small-molecules to repurpose for Merkel cell carcinoma treatment (AID 1296009); conditions: MCC and control cell lines, CellTiter-Glo viability, 72 h; at 44.8 µM (top of the series) unless noted
Procedure, shortened: (§2)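 Cell viability, measured as CellTiter-Glo luminescence, was normalized between DMSO and no-cell wells. The cells had been exposed to 8- or 11-point compound dilutions for 72 hr at 37 degree celsius.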

MCC-13 = assay: as above; conditions: MCC and control cell lines, CellTiter-Glo viability, 72 h; series mostly up to 46 µM
Procedure, shortened: as §2

MCC-26 = assay: as above; conditions: MCC and control cell lines, CellTiter-Glo viability, 72 h; series mostly up to 46 µM
Procedure, shortened: as §2

MKL-1 = assay: as above; conditions: MCC and control cell lines, CellTiter-Glo viability, 72 h; series mostly up to 46 µM
Procedure, shortened: as §2

MKL-2 = assay: as above; conditions: MCC and control cell lines, CellTiter-Glo viability, 72 h; series mostly up to 46 µM
Procedure, shortened: as §2

HACAT [2] = assay: as above; conditions: MCC and control cell lines, CellTiter-Glo viability, 72 h; at 44.8 µM (top of the series) unless noted
Procedure, shortened: as §2
% is set by controls: 0 for no effect and ±100 for the full control effect; potency is the fitted concentration of half-maximal effect.
Note: nearly all actives have a fitted effect of over 60% in size.

C1N2CN3CN1CN(C2)C3
inactive: outcome (HEK293) | max response (HaCat [1]) -1.63% | max response (KB-3-1) -1.26% | max response (NIH3T3) -2.39% | outcome (HEK293T) | Potency (MCC-13) | Potency (MCC-26) | Potency (MKL-1) | Potency (MKL-2)

C[C@@]12CCC[C@H]1[C@@H]1CC[C@H]3C[C@@H](O)CC[C@]3(C)[C@H]1CC2
inactive: outcome (HEK293) | max response (HaCat [1]) 2.53% | max response (KB-3-1) -1.74% | max response (NIH3T3) 0.76% | outcome (HEK293T) | Potency (MCC-13) | Potency (MCC-26) | Potency (MKL-1) | Potency (MKL-2)

O=C1Nc2cc(Cl)ccc2Oc2ccccc21
inactive: outcome (HEK293) | outcome (HaCat [1]) | max response (NIH3T3) -1.14% | outcome (HACAT [2]) | outcome (HEK293T) | Potency (MCC-13) | Potency (MCC-26) | Potency (MKL-1) | Potency (MKL-2)

Oc1ccccc1-c1nnco1
inactive: outcome (HEK293) | outcome (HaCat [1]) | max response (NIH3T3) 1.39% | outcome (HACAT [2]) | outcome (HEK293T) | Potency (MCC-13) | Potency (MCC-26) | Potency (MKL-1) | Potency (MKL-2)

COC(=O)CCCCC(CCSS/C(CCO)=C(\C)N(C=O)Cc1cnc(C)nc1N)SC(C)=O (stereo unspecified)
inactive: outcome (HEK293) | outcome (HaCat [1]) | outcome (NIH3T3) | outcome (HACAT [2]) | outcome (HEK293T) | Potency (MCC-13) | Potency (MCC-26) | Potency (MKL-1) | Potency (MKL-2)

CCOC(=O)NNc1ccc(N(CC)CC(C)O)nn1 (stereo unspecified)
inactive: outcome (HEK293) | outcome (HaCat [1]) | max response (NIH3T3) 4.97% | outcome (HACAT [2]) | outcome (HEK293T) | Potency (MCC-13) | Potency (MCC-26) | Potency (MKL-1)

CN(CC1(C)CCCO1)S(=O)(=O)c1ccc(Cl)c(S(N)(=O)=O)c1 (stereo unspecified)
inactive: max response (HEK293) -6.48% | max response (HaCat [1]) -20.1% | outcome (KB-3-1) | Potency (MCC-13) | Potency (MCC-26) | Potency (MKL-1) | Potency (MKL-2)

CN1N=C(C(N)=O)CCC1=O
inactive: outcome (HEK293) | outcome (HaCat [1]) | outcome (NIH3T3) | outcome (HACAT [2]) | outcome (HEK293T) | Potency (MCC-13) | Potency (MCC-26) | Potency (MKL-1) | Potency (MKL-2)

CC(NC(CCc1ccccc1)C(=O)O)C(=O)N1C(=O)N(C)CC1C(=O)O (stereo unspecified)
inactive: outcome (HEK293) | outcome (HaCat [1]) | max response (NIH3T3) -5.8% | outcome (HACAT [2]) | outcome (HEK293T) | Potency (MCC-13) | Potency (MCC-26) | Potency (MKL-1) | Potency (MKL-2)

COC(=O)/C=C(/C)N
inactive: outcome (HEK293) | outcome (HaCat [1]) | outcome (NIH3T3) | outcome (HACAT [2]) | outcome (HEK293T) | Potency (MCC-13) | Potency (MCC-26) | Potency (MKL-1) | Potency (MKL-2)

CCCCCCCCCCCCCC[N+](C)(C)C
active: Potency (HEK293) 2.66 µM | Potency (HaCat [1]) 5.96 µM | Potency (KB-3-1) 16.4 µM | Potency (NIH3T3) 23.7 µM | Potency (MCC-26) 16.8 µM | Potency (MKL-1) 1.19 µM | Potency (MKL-2) 1.19 µM

O=C1CC(c2ccc(Cl)cc2)CC(=O)N1
inactive: outcome (HEK293) | outcome (HaCat [1]) | max response (NIH3T3) -1.3% | outcome (HACAT [2]) | outcome (HEK293T) | Potency (MCC-13) | Potency (MCC-26) | Potency (MKL-1) | Potency (MKL-2)

O=C(CCOCCOCCOCCOCCC(=O)Nc1c(I)cc(I)c(C(=O)O)c1I)Nc1c(I)cc(I)c(C(=O)O)c1I
inactive: outcome (HEK293) | outcome (HaCat [1]) | max response (NIH3T3) 0.931% | outcome (HACAT [2]) | outcome (HEK293T) | Potency (MCC-13) | Potency (MCC-26) | Potency (MKL-1) | Potency (MKL-2)

O=C(c1ccco1)N1CCNCC1
inactive: outcome (HEK293) | outcome (HaCat [1]) | max response (NIH3T3) 4.52% | outcome (HACAT [2]) | outcome (HEK293T) | Potency (MCC-13) | Potency (MCC-26) | Potency (MKL-1) | Potency (MKL-2)

Cc1c(N)cccc1C(F)(F)F
inactive: outcome (HEK293) | outcome (HaCat [1]) | max response (NIH3T3) -0.97% | outcome (HACAT [2]) | outcome (HEK293T) | Potency (MCC-13) | Potency (MCC-26) | Potency (MKL-1) | Potency (MKL-2)

CO[C@@]1(NC(=O)CSC[C@@H](N)C(=O)O)C(=O)N2C(C(=O)O)=C(CSc3nnnn3C)CS[C@@H]21
inactive: outcome (HEK293) | outcome (HaCat [1]) | max response (NIH3T3) -3.38% | outcome (HACAT [2]) | outcome (HEK293T) | Potency (MCC-13) | Potency (MCC-26) | Potency (MKL-1) | Potency (MKL-2)

NS(=O)(=O)c1ccc(N2CCCCS2(=O)=O)cc1
inactive: outcome (HEK293) | outcome (HaCat [1]) | outcome (NIH3T3) | outcome (HACAT [2]) | outcome (HEK293T) | Potency (MCC-13) | Potency (MCC-26) | Potency (MKL-1) | Potency (MKL-2)

COc1cc(OC)nc(O[C@H](C(=O)O)C(OC)(c2ccccc2)c2ccccc2)n1
inactive: outcome (HEK293) | outcome (HaCat [1]) | outcome (NIH3T3) | outcome (HACAT [2]) | outcome (HEK293T) | Potency (MCC-13) | Potency (MCC-26) | Potency (MKL-1) | Potency (MKL-2)

Nc1cccc2c(N)cccc12
inactive: outcome (HaCat [1]) | max response (KB-3-1) 15.8% | outcome (HACAT [2]) inactive [at 92 µM]
active: Potency (HEK293) 34.4 µM | Potency (MCC-13) 38.6 µM | Potency (MKL-1) 6.11 µM | Potency (MKL-2) 1.93 µM

CCN(CC)CC(=O)Oc1ccc(NC(C)=O)cc1
inactive: outcome (HEK293) | outcome (HaCat [1]) | outcome (NIH3T3) | outcome (HACAT [2]) | outcome (HEK293T) | Potency (MCC-13) | Potency (MCC-26) | Potency (MKL-1) | Potency (MKL-2)

CN(C)CCN1CCN(c2cccc(Cl)c2)C1=O
inactive: outcome (HEK293) | outcome (HaCat [1]) | outcome (NIH3T3) | outcome (HACAT [2]) | outcome (HEK293T) | Potency (MCC-13) | Potency (MCC-26) | Potency (MKL-1) | Potency (MKL-2)

CC(=O)OCC(=O)[C@@]1(O)[C@H](OC(C)=O)C[C@H]2[C@@H]3CCC4=CC(=O)C=C[C@]4(C)[C@@]3(F)[C@@H](O)C[C@@]21C
inactive: outcome (HEK293) | outcome (HaCat [1]) | outcome (NIH3T3) | outcome (HACAT [2]) | outcome (HEK293T) | Potency (MCC-13) | Potency (MCC-26) | Potency (MKL-1) | Potency (MKL-2)
